Experimental data published in PubChem BioAssay AID631 (The Scripps Research Institute Molecular Screening Center, 2007).
About 810 (0.41%) of roughly 200,000 compounds were called active. Shown is part of a subset that was picked to be rich in actives. A number with no mark means an inactive call. Rule as the data show it: active = activation above about 19%; inactive = the rest.

Target: Peroxisome proliferator-activated receptor gamma (Homo sapiens) (UniProt P37231)
Experiment: PPARgamma agonists recruiting SRC-1 coactivator, primary screen, biochemical (AID 631);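 also: 0% = DMSO and 100% = reference agonist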
Conditions: PPARgamma-SRC-1 coactivator recruitment biochemical assay; at 8 µM; active compounds read high

Peroxisome proliferator-activated receptor gamma (Homo sapiens), sequence (P37231 whole entry, looked up): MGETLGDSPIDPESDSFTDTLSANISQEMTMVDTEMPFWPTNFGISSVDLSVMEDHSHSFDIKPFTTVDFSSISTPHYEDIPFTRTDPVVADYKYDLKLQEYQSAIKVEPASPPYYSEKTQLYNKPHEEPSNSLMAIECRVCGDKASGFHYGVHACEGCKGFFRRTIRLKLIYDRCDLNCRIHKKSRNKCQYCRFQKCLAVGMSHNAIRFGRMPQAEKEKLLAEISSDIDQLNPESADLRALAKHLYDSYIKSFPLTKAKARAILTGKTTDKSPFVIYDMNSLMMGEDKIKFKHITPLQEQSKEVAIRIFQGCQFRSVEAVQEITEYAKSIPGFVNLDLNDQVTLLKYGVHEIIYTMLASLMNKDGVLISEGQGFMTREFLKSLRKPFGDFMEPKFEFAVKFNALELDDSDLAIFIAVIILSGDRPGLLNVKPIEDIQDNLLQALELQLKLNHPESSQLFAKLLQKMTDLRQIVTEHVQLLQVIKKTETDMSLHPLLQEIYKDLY

Row | Compound | activation
1 | CC(=O)Nc1ccccc1OC(C)C(=O)N1CCC(C)CC1 (stereo not drawn) | 3.2%
2 | Cn1c(SCC(=O)Nc2ccc(Br)cc2F)nnc1-c1ccco1 | 0.1%
3 | Cc1cc(-c2ccc(/C=N/n3cnnc3)o2)c([N+](=O)[O-])cc1C | -9.4%
4 | O=C(/C=C/Nc1ccccc1OC(F)(F)F)C(F)(F)F | -4.7%
5 | CN(CCc1cnn(C)c1)Cc1cn(C)nc1-c1ccccc1F | -5.8%
6 | COC(=O)c1[nH]c2ccccc2c1NS(=O)(=O)c1ccc(OC)cc1OC | 6.1%
7 | Cc1ccc(NC(=O)CC2C(=O)N(Cc3ccccc3)C(=S)N2NC(=O)c2cccc(F)c2)c(C)c1 (stereo not drawn) | -0.5%
8 | Cc1ccc(C(=O)Nc2nnc(-c3cccs3)s2)cc1C | 21.8% (active)
9 | C=CCn1cc(-c2cccc(C(F)(F)F)c2)cc(C#N)c1=O | 5.6%
10 | Cc1cccc(NC(=O)c2ccc3nsnc3c2)c1C | 4.5%
11 | Cc1ccc(C(=O)Oc2coc(CSc3nnc(NC(=O)c4cccs4)s3)cc2=O)cc1C | -0.6%
12 | Cn1c(=O)cc(SCC(=O)N2CCCC2)c2cc(Cl)ccc21 | 53.4% (active)
13 | COC(=O)c1[nH]c2ccccc2c1NC(=O)CN1CCCc2ccccc21 | 0.3%
14 | Cc1ccc(/C=N/NC(=O)COc2ccccc2-c2ccccc2)cc1 | 2.1%
15 | CCc1ccc(-n2c(SCc3cc(=O)n4cc(Br)ccc4n3)nc3[nH]ncc3c2=O)cc1 | 23.4% (active)
16 | Cc1ccc(-c2nc(C)sc2CC(=O)O)cc1 | -2%
17 | Cc1cc(N2C(=O)C(=O)/C(=C(/O)c3ccc(Cl)cc3)C2c2cccc(Br)c2)no1 (stereo not drawn) | 20.6% (active)
18 | CCc1nc2ccccc2c(C(=O)OC2CCCCC2=O)c1C (stereo not drawn) | 12.2%
19 | Cc1ccc(NC(=O)CSCC(=O)NC2CCCCC2)cc1 | 6.7%
20 | CC(=O)c1ccc(S(=O)(=O)N2CCN(c3nc4c(C)c(C)ccc4cc3C#N)CC2)cc1 | 27.9% (active)
21 | CCOC(=O)c1ccccc1C(=O)N1CCOCCOCCOCC1 | -0.2%

Row | Compound | activation
22 | COc1cc(C(=O)NCc2nnc(SCC(=O)Nc3nc4ccc(C)cc4s3)o2)cc(OC)c1OC | 4.6%
23 | CNC(=S)Nc1ccc([N+](=O)[O-])cc1 | 7.4%
24 | Cc1cc2cc(CN(Cc3cccs3)Cc3nnnn3CC3CCCO3)c(=O)[nH]c2cc1C (stereo not drawn) | -4.1%
25 | C/C(=N\Nc1nc(N2CCOCC2)nc(N2CCOCC2)n1)c1ccc([N+](=O)[O-])cc1 | 1.7%
26 | Cn1c(-c2sccc2OCc2cccc(C(F)(F)F)c2)n[nH]c1=S | 2.2%
27 | COC(=O)c1cccnc1NC(=S)NC(C)C | 5.1%
28 | COc1ccc(-c2ccc(CNCCCN3CCOCC3)o2)cc1Cl | 10.2%
29 | Cc1ccc(Cc2cnc(NC(=O)/C(C#N)=C/c3ccc(-c4cccc([N+](=O)[O-])c4)o3)s2)cc1 | 2.6%
30 | O=C(NNc1cc(Cl)ccc1Cl)c1cccnc1Cl | 5%
31 | Fc1ccc(COc2cccc(-c3n[nH]c(=S)o3)c2)cc1 | 61.7% (active)
32 | CCN(CC)CCCNC(=O)CCc1ccccc1 | 3.3%
33 | N#Cc1c(C(F)(F)F)cc(-c2ccc(Cl)cc2)nc1SCC(=O)O | 3.2%
34 | COc1cc(C2CC(=O)N3CN(Cc4ccccc4)CSC3=C2C#N)ccc1OCc1ccccc1 (stereo not drawn) | 19% (active)
35 | Cc1ccsc1C1C(C#N)=C(N)OC2=C1C(=O)CC(C)(C)C2 (stereo not drawn) | 11.2%
36 | CC(=O)c1cccc(CN2CCC(CO)(Cc3ccccc3)CC2)c1 | 0%
37 | CC1(C)C(C=C(Cl)Cl)C1C(=O)N(Cc1ccc(Cl)cc1)C1CCS(=O)(=O)C1 (stereo not drawn) | 1.5%
38 | O=c1cc(O)c(-c2cccc(C(F)(F)F)c2)c(Cl)[nH]1 | 8%
39 | CC(=O)Nc1ccc(CN2CCN(Cc3ccc(F)c(F)c3)C(CCO)C2)cc1 (stereo not drawn) | 3.4%
40 | O=C(C1CCN(S(=O)(=O)c2cccs2)CC1)N1CCCCCC1 | -1.2%
41 | COC(=O)c1c(C)[nH]c(C)c1-c1ccc([N+](=O)[O-])cc1 | -0.7%
42 | Cn1c(-c2sc3cc(C(F)(F)F)cnc3c2-c2ccccc2)n[nH]c1=S | 36.3% (active)

Row | Compound | activation
43 | Cc1ccc(-c2cc(C(=O)NCc3cn(C)nc3C)c3cc(Br)ccc3n2)cc1 | 22.7% (active)
44 | O=C(O)c1ccc(N/N=C/c2ccc3ncccc3c2)cc1 | 7.5%
45 | Cc1cccc(NC(=S)N2CCC(O)CC2)c1C | 1.3%
46 | COc1ccc(C(=O)C[n+]2ccc(C)cc2)cc1 | 0.2%
47 | Cc1nn(CC(=O)NCc2ccccn2)c(C)c1[N+](=O)[O-] | 5.4%
48 | O=C(CSc1nc2c(cnn2-c2ccc(F)cc2)c(=O)[nH]1)N1CCCCCC1 | 1.2%
49 | Cc1cc(NC(=O)CSc2nnc(Nc3ccccc3F)s2)no1 | -0.2%
50 | CC(=O)c1sc2nc(SCC(=O)N3CCCCC3)[nH]c(=O)c2c1C | 19.1% (active)
51 | COc1cccc(NC(=S)NC(=O)c2c(Cl)c(C)nn2C)c1 | 30.8% (active)
52 | CCOC(=O)CNC(=O)N1c2ccccc2Sc2ccccc21 | 8.4%
53 | CCCNC(=O)c1c(Cl)cnn1-c1ccc(C)cc1 | -0.9%
54 | O=C1CCCN1CCCNC(=S)Nc1ccc(F)c(Cl)c1 | -5.5%
55 | C=CCN(CC=C)CCOc1ccccc1[N+](=O)[O-] | 2.5%
56 | CCOc1cccc(C(=O)Nc2cccnc2)c1 | 4.5%
57 | COC(=O)C[n+]1cccc2ccccc21 | 4.1%
58 | COC(=O)CSc1nccc(-c2cccs2)n1 | 4.8%
59 | Cc1nn2cc(-c3ccc(Cl)cc3)cnc2c1Br | 9.4%
60 | COc1ccc(NS(=O)(=O)c2ccc(O)c(C(=O)OCC(=O)NC3CCCCC3)c2)cc1 | 4.7%
61 | Cc1cccc(OCc2ccc(C(=O)Nc3ccc(F)cc3)cc2)c1 | 8.1%
62 | CC(Sc1cccc[n+]1[O-])C(=O)Nc1cccc(S(=O)(=O)N2CCOCC2)c1 (stereo not drawn) | -5.3%
63 | CCN(CC)c1ccc(C(=O)N/N=C(\C)c2cccc(OC)c2)cc1 | 9.4%
